Test results reported in PubChem BioAssay (NCI).
The panel holds about 79,000 compounds, 15% with a hit somewhere; the sample as a whole holds those more often. Activity calls are given as the source filed them. No stated cut-off is given here; in the data, active means growth inhibition above about 70%; inactive means the rest.

How the values were obtained:
[1] = NCI Yeast Anticancer Drug Screen. Data for the rad52 strain (AID 147);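 further: 0% = growth of vehicle-treated control cultures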; conditions: S. cerevisiae rad52 mutant growth inhibition, hits give high values
How it was run: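 The repair-mutant yeast strain was incubated with compounds, then growth was read and inhibition derived relative to vehicle.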

[2] = NCI Yeast Anticancer Drug Screen. Data for the wt1 strain (AID 149);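 further: 0% = growth of vehicle-treated wt1 cultures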; conditions: S. cerevisiae wt1 strain (SPY 50644) growth inhibition, hits give high values
How it was run: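 Measured: growth of wt1 yeast under compound versus vehicle treatment, reported as inhibition.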

[3] = NCI Yeast Anticancer Drug Screen. Data for the rad50EPP+ strain (AID 151);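 further: 0% = growth of vehicle-treated control cultures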; conditions: S. cerevisiae rad50 mutant strain, hits give high values
How it was run: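 Vehicle-normalised growth inhibition; rad50EPP+ yeast strain, altered in DNA damage repair, compound-treated.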

[4] = NCI Yeast Anticancer Drug Screen. Data for the mgt1 strain (AID 153); conditions: S. cerevisiae mgt1 mutant growth inhibition, hits give high values
How it was run: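 Vehicle-normalized growth inhibition is determined in mgt1 yeast, a strain selected for a defined alteration in DNA repair or cell cycle control.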

[5] = NCI Yeast Anticancer Drug Screen. Data for the rad50 strain (AID 155);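 further: 0% = growth of vehicle-only cultures of the same strain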; conditions: S. cerevisiae rad50 strain growth inhibition, hits give high values
How it was run: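 Growth of the mutant yeast was measured after compound exposure and referenced to vehicle-treated cultures.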

[6] = NCI Yeast Anticancer Drug Screen. Data for the mec2-1 strain (AID 157); conditions: S. cerevisiae mec2-1 strain, hits give high values
How it was run: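 Mutant yeast (mec2-1) grown with compound; growth inhibition relative to vehicle control reported.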

[7] = NCI Yeast Anticancer Drug Screen. Data for the sgs1 mgt1 strain (AID 161);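 further: 0% = growth of cultures given vehicle only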; conditions: S. cerevisiae sgs1 mgt1 strain, hits give high values
How it was run: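 Percent growth inhibition was derived by comparing compound-exposed mutant yeast with vehicle-exposed cultures. The strain carries alterations in DNA damage repair.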

[8] = NCI Yeast Anticancer Drug Screen. Data for the CLN2oe strain (AID 163);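 further: 0% = growth of vehicle-only control cultures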; conditions: S. cerevisiae CLN2oe strain, hits give high values
How it was run: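 Compounds are applied to yeast harbouring a defined cell-cycle control change; reduced growth compared with vehicle-treated controls gives the value.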

[9] = NCI Yeast Anticancer Drug Screen. Data for the cln2 rad14 strain (AID 165);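 further: 0% = growth equal to vehicle treated cultures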; conditions: S. cerevisiae cln2 rad14 strain, hits give high values
How it was run: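 Readout is yeast growth inhibition versus vehicle-treated controls, using a strain with cln2 and rad14 alterations exposed to compound.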

[10] = NCI Yeast Anticancer Drug Screen. Data for the bub3 strain (AID 167); conditions: S. cerevisiae bub3 mutant strain, hits give high values
How it was run: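 Whole-cell yeast assay. The mutant strain was incubated with compounds, and growth inhibition was determined by comparison with vehicle-treated cells.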

[11] = NCI Yeast Anticancer Drug Screen. Data for the wt2 strain (AID 169);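 further: 0% = growth of vehicle-treated yeast cultures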; conditions: S. cerevisiae wt2 strain growth inhibition, hits give high values
How it was run: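 Against vehicle-treated controls, the growth of yeast exposed to each compound was compared, and the inhibition was recorded.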

[12] = NCI Yeast Anticancer Drug Screen. Data for the mlh1 strain (AID 171);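 further: 0% = growth of vehicle-treated control cultures of the same strain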; conditions: S. cerevisiae mlh1 strain growth inhibition, hits give high values
How it was run: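 Measured: yeast growth. Reference: vehicle-treated controls. Organism: strain with a defined alteration affecting DNA damage repair or cell cycle control, treated with compound.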

[13] = NCI Yeast Anticancer Drug Screen. Data for the sgs1 strain (AID 173);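 further: 0% = growth of vehicle-only control cultures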; conditions: S. cerevisiae sgs1 mutant, hits give high values
How it was run: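 Each compound was added to cultures of the altered yeast strain. Growth was recorded, and inhibition was derived by comparison with vehicle controls.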

[14] = NCI Yeast Anticancer Drug Screen. Data for the mlh1 rad18 strain (AID 175); conditions: S. cerevisiae mlh1 rad18 strain growth inhibition, hits give high values
How it was run: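 Genetically defined yeast (DNA repair-deficient) exposed to compounds; growth inhibition determined relative to vehicle.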

[15] = NCI Yeast Anticancer Drug Screen. Data for the rad18 strain (AID 177); conditions: S. cerevisiae rad18 mutant growth inhibition, hits give high values
How it was run: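 Vehicle-treated cultures served as the baseline for scoring compound-induced growth inhibition in DNA-repair-mutant yeast.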

[16] = NCI Yeast Anticancer Drug Screen. Data for the rad14 strain (AID 159);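 further: 0% = growth of vehicle-treated control cultures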; conditions: S. cerevisiae rad14 strain growth inhibition, hits give high values
How it was run: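 Here, inhibition of yeast growth was measured after compound exposure, using a strain with a genetic defect in DNA damage repair and vehicle-treated cultures as the reference.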

[17] = at 5.0 µM (retest, dose inferred, filed as 0.5)
[18] = at 50.0 µM (retest, dose inferred, filed as 5.0)

Measured: growth inhibition

O=C(NOC(=O)c1ccc([N+](=O)[O-])cc1)c1ccc(Cl)cc1
inactive: [1]; at 1.2 µM -1% | [1]; at 3.7 µM 4% | [1]; at 11.0 µM 31% | [2]; at 1.2 µM -30% | [2]; at 3.7 µM -31% | [2]; at 11.0 µM -9% | [3]; at 1.2 µM -19% | [3]; at 3.7 µM 23% | [3]; at 11.0 µM 68% | [4]; at 1.2 µM -58% | [4]; at 3.7 µM -33% | [4]; at 11.0 µM 1% | [5]; at 1.2 µM -36% | [5]; at 3.7 µM -40% | [5]; [17] 6% | [5]; at 11.0 µM 10% | [6]; at 1.2 µM -84% | [6]; at 3.7 µM -64% | [6]; [17] -4% | [6]; at 11.0 µM -15% | [7]; [17] 10% | [8]; at 1.2 µM -18% | [8]; at 3.7 µM 6% | [8]; at 11.0 µM 15% | [9]; [17] 36% | [10]; at 1.2 µM -19% | [10]; at 3.7 µM -18% | [10]; [17] 0% | [10]; at 11.0 µM -4% | [10]; at 33.0 µM 67% | [11]; at 1.2 µM -47% | [11]; at 3.7 µM -27% | [11]; at 11.0 µM 11% | [12]; at 1.2 µM -35% | [12]; at 3.7 µM -35% | [12]; at 11.0 µM -1% | [13]; at 1.2 µM -39% | [13]; at 3.7 µM -17% | [13]; at 11.0 µM 48% | [14]; [17] 14% | [15]; at 1.2 µM -11% | [15]; at 3.7 µM 2% | [15]; at 11.0 µM 43%
active: [1]; at 33.0 µM 89% | [1]; at 100.0 µM 97% | [2]; at 33.0 µM 84% | [2]; at 100.0 µM 96% | [3]; at 33.0 µM 85% | [3]; at 100.0 µM 94% | [4]; at 33.0 µM 90% | [4]; at 100.0 µM 97% | [5]; at 33.0 µM 83% | [5]; [18] 89% | [5]; at 50.0 µM 92.4% | [5]; at 100.0 µM 95% | [6]; at 33.0 µM 82% | [6]; [18] 93% | [6]; at 50.0 µM 92.7% | [6]; at 100.0 µM 97% | [7]; [18] 94% | [7]; at 50.0 µM 91.3% | [8]; at 33.0 µM 80% | [8]; at 100.0 µM 98% | [9]; [18] 96% | [9]; at 50.0 µM 89% | [10]; [18] 89% | [10]; at 50.0 µM 90% | [10]; at 100.0 µM 95% | [11]; at 33.0 µM 87% | [11]; at 100.0 µM 97% | [12]; at 33.0 µM 89% | [12]; at 100.0 µM 96% | [13]; at 33.0 µM 88% | [13]; at 100.0 µM 95% | [14]; [18] 96% | [14]; at 50.0 µM 89.7% | [15]; at 33.0 µM 90% | [15]; at 100.0 µM 96%

O=C1/C(=C/c2ccc(Cl)c(Cl)c2)CNC/C1=C\c1ccc(Cl)c(Cl)c1
inactive: [1]; at 1.2 µM 22% | [1]; at 3.7 µM 22% | [1]; at 11.0 µM 27% | [2]; at 1.2 µM 28% | [2]; at 3.7 µM 25% | [2]; at 11.0 µM 29% | [2]; at 33.0 µM 63% | [3]; at 1.2 µM 14% | [3]; at 3.7 µM 27% | [3]; at 11.0 µM 19% | [3]; at 33.0 µM 32% | [3]; at 100.0 µM 32% | [4]; at 1.2 µM 5% | [4]; at 3.7 µM 13% | [4]; at 11.0 µM 35% | [4]; at 33.0 µM 69% | [5]; at 1.2 µM 12% | [5]; at 3.7 µM 20% | [5]; [17] 19% | [5]; at 11.0 µM 29% | [5]; at 33.0 µM 68% | [5]; [18] 62% | [5]; at 50.0 µM 50% | [6]; at 1.2 µM 25% | [6]; at 3.7 µM 23% | [6]; [17] -9% | [6]; at 11.0 µM 41% | [16]; at 1.2 µM 7% | [16]; at 3.7 µM 8% | [16]; at 11.0 µM 20% | [16]; at 33.0 µM 52% | [8]; at 1.2 µM 15% | [8]; at 3.7 µM 7% | [8]; at 11.0 µM 29% | [8]; at 33.0 µM 48% | [9]; [17] 10% | [9]; [18] 42% | [10]; at 1.2 µM -8% | [10]; at 3.7 µM -9% | [10]; [17] 20% | [10]; at 11.0 µM 13% | [10]; at 33.0 µM 69% | [11]; at 1.2 µM 1% | [11]; at 3.7 µM 0% | [11]; at 11.0 µM -12% | [12]; at 1.2 µM 5% | [12]; at 3.7 µM 13% | [12]; at 11.0 µM 35% | [12]; at 33.0 µM 69% | [13]; at 1.2 µM 29% | [13]; at 3.7 µM 33% | [13]; at 11.0 µM 49% | [14]; [17] 6% | [15]; at 1.2 µM 25% | [15]; at 3.7 µM 16% | [15]; at 11.0 µM 33% | [15]; at 33.0 µM 64%
active: [1]; at 33.0 µM 76% | [1]; at 100.0 µM 93% | [2]; at 100.0 µM 95% | [4]; at 100.0 µM 94% | [5]; at 100.0 µM 95% | [6]; at 33.0 µM 74% | [6]; [18] 74% | [6]; at 50.0 µM 89.8% | [6]; at 100.0 µM 93% | [16]; at 100.0 µM 92% | [8]; at 100.0 µM 79% | [9]; at 50.0 µM 90.4% | [10]; [18] 82% | [10]; at 50.0 µM 91.8% | [10]; at 100.0 µM 92% | [11]; at 33.0 µM 96% | [11]; at 100.0 µM 97% | [12]; at 100.0 µM 94% | [13]; at 33.0 µM 78% | [13]; at 100.0 µM 94% | [14]; [18] 86% | [14]; at 50.0 µM 90.3% | [15]; at 100.0 µM 94%
